In test [1] the target is Sphingosine kinase 1 (Homo sapiens) (UniProt Q9NYA1). Conditions: at 1 µM.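 Also: mean SPHK1 inhibition value reported from the GSK PKIS kinase panel screen.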
The target in test [2] is T1, Sphingosine kinase 2 (Homo sapiens) (UniProt Q9NRA0).
T1 sequence (whole entry): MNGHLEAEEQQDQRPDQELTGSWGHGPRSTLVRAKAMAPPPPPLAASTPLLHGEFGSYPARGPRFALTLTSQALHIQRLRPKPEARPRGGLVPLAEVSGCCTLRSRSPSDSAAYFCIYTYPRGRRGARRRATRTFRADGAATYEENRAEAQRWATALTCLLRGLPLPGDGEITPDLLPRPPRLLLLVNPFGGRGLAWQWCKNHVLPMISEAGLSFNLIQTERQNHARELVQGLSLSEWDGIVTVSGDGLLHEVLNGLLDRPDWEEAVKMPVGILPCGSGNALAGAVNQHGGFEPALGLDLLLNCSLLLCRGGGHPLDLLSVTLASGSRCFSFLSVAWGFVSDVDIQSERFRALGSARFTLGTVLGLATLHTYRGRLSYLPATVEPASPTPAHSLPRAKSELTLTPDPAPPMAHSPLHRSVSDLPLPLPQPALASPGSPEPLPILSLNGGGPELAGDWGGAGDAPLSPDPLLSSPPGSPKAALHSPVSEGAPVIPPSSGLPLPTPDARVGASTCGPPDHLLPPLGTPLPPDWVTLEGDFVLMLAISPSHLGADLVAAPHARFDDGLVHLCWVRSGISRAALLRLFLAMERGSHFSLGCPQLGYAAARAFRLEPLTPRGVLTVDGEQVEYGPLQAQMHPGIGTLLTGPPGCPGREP
The settings on record: at 0.1 µM.

Test [3] concerns the target T1, Sphingosine kinase 2 (Homo sapiens). Conditions: at 1 µM.
The target in test [4] is Casein kinase II subunit alpha (Homo sapiens) (UniProt P68400). The settings on record: at 0.1 µM.
Test [5] has the same target. Conditions: at 1 µM.
Test [6] deals with T2, Inhibitor of nuclear factor kappa-B kinase subunit alpha (Homo sapiens) (UniProt O15111).
T2 sequence (whole entry): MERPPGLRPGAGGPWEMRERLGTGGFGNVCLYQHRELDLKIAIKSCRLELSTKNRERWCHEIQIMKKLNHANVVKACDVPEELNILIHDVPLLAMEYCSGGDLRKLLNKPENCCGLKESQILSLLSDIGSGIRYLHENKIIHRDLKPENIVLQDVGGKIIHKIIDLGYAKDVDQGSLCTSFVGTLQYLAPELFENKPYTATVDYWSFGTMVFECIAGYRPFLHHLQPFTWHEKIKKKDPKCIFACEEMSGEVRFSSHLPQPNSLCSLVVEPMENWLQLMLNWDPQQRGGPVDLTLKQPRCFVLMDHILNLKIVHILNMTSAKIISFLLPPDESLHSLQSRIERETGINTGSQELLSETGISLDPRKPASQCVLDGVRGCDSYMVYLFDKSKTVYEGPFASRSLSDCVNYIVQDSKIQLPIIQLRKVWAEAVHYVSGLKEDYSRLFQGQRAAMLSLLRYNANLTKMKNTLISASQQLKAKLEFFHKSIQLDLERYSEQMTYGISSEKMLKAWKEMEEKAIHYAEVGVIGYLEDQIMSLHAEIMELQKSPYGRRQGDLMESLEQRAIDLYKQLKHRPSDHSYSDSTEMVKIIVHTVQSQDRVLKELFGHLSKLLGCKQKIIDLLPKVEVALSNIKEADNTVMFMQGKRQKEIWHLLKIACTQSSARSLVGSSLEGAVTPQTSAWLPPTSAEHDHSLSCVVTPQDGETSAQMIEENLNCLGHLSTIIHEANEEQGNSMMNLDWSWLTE
Conditions: at 0.1 µM.

Test [7] deals with T2, Inhibitor of nuclear factor kappa-B kinase subunit alpha (Homo sapiens). The settings on record: at 1 µM.
The target of test [8] is T3, Inhibitor of nuclear factor kappa-B kinase subunit beta (Homo sapiens) (UniProt O14920).
T3 sequence (whole entry): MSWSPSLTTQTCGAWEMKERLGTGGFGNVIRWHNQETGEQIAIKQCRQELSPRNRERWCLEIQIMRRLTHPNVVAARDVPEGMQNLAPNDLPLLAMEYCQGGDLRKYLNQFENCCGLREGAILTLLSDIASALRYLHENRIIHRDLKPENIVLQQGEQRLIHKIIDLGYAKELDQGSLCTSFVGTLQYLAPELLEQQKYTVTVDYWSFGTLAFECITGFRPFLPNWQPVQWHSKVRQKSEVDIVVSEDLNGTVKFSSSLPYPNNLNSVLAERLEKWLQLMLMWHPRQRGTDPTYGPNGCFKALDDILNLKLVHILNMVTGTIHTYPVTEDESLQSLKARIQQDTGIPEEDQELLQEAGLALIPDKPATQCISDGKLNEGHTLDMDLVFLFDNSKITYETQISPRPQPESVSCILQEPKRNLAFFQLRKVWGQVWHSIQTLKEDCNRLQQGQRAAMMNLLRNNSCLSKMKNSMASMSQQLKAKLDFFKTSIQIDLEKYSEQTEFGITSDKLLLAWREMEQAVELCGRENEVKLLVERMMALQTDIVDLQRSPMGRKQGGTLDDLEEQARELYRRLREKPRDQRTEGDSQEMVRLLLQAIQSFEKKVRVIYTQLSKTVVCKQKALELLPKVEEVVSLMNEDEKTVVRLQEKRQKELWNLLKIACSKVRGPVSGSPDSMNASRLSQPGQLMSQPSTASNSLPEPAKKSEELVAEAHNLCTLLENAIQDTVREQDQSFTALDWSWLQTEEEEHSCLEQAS
Conditions: at 0.1 µM.

For test [9], the target named is T3, Inhibitor of nuclear factor kappa-B kinase subunit beta (Homo sapiens). Conditions: at 1 µM.
For test [10], the target named is T4, Inhibitor of nuclear factor kappa-B kinase subunit epsilon (Homo sapiens) (UniProt Q14164).
T4 sequence (whole entry): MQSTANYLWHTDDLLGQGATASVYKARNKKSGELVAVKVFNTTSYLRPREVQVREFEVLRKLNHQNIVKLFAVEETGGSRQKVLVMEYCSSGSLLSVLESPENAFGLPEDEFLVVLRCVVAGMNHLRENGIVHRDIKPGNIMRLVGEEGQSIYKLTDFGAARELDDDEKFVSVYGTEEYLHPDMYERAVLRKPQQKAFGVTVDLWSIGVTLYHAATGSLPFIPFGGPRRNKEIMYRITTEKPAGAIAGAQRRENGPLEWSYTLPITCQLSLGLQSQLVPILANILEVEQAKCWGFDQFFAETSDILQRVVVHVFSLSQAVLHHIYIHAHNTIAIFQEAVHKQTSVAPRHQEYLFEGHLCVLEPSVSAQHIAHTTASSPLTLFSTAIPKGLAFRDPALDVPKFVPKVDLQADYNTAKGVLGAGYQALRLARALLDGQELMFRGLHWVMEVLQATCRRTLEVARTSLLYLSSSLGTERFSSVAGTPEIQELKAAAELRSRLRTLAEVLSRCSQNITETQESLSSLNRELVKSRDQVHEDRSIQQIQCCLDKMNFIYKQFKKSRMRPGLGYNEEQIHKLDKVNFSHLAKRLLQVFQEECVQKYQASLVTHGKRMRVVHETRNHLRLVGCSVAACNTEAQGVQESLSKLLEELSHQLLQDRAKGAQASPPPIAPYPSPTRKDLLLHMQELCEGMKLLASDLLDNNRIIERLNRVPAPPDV
Conditions: at 0.1 µM.

Test [11] deals with T4, Inhibitor of nuclear factor kappa-B kinase subunit epsilon (Homo sapiens). Conditions: at 1 µM.
The target in test [12] is T5, Serine/threonine-protein kinase Nek1 (Homo sapiens) (UniProt Q96PY6).
T5 sequence (whole entry): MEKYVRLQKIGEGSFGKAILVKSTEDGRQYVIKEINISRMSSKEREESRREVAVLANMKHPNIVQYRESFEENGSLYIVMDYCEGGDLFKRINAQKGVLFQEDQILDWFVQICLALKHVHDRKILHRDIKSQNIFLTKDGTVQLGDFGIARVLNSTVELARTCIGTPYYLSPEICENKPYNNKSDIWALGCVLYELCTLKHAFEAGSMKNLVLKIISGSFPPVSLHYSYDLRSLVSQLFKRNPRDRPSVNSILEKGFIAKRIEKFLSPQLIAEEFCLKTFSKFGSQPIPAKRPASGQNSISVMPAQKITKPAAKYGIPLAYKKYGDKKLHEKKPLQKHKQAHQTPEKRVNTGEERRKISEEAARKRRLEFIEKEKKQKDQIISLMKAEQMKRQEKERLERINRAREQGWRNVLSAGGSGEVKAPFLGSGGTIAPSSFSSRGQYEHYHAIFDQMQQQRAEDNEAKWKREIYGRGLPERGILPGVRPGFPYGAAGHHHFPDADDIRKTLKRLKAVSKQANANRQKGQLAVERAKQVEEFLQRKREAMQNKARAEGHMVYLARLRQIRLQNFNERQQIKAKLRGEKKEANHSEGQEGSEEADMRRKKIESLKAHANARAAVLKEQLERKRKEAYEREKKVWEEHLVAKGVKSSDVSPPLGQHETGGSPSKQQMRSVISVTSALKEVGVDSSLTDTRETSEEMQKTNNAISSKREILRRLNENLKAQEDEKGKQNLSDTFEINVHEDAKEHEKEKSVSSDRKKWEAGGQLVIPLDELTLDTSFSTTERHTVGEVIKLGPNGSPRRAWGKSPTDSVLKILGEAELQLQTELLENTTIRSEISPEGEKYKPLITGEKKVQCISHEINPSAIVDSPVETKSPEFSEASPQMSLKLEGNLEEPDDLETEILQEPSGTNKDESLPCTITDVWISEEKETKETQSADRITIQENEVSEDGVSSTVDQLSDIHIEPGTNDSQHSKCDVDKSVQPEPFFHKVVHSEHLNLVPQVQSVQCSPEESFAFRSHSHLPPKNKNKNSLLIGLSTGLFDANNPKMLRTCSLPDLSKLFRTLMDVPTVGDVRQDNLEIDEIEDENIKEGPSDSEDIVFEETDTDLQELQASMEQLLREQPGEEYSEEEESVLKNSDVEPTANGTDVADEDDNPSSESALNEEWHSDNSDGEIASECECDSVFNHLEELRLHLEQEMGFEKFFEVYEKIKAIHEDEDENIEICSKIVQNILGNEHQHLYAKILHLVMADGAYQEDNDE
Conditions: at 0.1 µM.

The target of test [13] is T5, Serine/threonine-protein kinase Nek1 (Homo sapiens). Conditions: at 1 µM.
Test [14] has as its target T6, Serine/threonine-protein kinase Nek2 (Homo sapiens) (UniProt P51955).
T6 sequence (whole entry): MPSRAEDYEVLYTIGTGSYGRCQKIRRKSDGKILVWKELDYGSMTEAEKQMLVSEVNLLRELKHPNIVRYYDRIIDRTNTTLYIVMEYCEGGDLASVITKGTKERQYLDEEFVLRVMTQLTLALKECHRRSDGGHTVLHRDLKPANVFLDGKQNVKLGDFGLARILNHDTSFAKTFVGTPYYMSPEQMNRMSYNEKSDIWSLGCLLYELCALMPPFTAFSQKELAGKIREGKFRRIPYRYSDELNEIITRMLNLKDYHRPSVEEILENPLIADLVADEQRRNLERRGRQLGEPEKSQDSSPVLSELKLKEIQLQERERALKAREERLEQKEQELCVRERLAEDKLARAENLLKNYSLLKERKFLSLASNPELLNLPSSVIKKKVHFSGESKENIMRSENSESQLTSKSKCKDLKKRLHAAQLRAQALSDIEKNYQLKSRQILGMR
The settings on record: at 0.1 µM.

In test [15] the target is T6, Serine/threonine-protein kinase Nek2 (Homo sapiens). Conditions: at 1 µM.
Test [16] has as its target Serine/threonine-protein kinase Nek6 (Homo sapiens) (UniProt Q9HC98). Conditions: at 0.1 µM.
The target is the same in test [17]. The settings on record: at 1 µM.
The target of test [18] is Serine/threonine-protein kinase Nek7 (Homo sapiens) (UniProt Q8TDX7). Conditions: at 0.1 µM.
Test [19] has the same target. Conditions: at 1 µM.
Test [20] addresses T7, Serine/threonine-protein kinase Nek9 (Homo sapiens) (UniProt Q8TD19).
T7 sequence (whole entry): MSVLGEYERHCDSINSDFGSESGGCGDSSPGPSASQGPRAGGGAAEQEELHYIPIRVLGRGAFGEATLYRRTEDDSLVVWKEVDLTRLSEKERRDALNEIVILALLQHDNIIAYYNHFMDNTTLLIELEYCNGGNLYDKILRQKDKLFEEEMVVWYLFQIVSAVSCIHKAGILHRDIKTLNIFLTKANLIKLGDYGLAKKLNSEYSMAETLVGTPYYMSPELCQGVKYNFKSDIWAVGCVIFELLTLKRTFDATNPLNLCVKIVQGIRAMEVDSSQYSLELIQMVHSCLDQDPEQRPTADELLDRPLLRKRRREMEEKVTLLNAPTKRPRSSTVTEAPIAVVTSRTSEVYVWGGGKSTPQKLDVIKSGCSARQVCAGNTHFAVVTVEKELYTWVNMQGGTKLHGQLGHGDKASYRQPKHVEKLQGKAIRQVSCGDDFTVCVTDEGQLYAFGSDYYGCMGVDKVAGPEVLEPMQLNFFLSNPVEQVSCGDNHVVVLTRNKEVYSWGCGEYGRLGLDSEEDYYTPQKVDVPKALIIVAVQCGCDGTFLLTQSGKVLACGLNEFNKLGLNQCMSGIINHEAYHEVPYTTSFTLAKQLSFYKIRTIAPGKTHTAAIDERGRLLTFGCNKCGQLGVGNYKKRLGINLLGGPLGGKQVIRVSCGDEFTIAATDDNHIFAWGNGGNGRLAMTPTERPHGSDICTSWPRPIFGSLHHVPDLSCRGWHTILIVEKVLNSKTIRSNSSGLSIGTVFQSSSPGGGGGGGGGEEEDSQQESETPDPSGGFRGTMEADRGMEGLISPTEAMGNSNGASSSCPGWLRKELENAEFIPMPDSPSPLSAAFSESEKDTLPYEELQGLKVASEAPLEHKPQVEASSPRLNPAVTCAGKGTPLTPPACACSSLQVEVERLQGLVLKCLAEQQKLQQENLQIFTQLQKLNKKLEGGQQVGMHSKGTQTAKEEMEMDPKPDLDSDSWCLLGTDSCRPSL
The settings on record: at 0.1 µM.

As usually defined, the inhibition is the drop in the measured response relative to a control, in per cent.

Casein kinase II subunit alpha (Homo sapiens), sequence (P68400 whole entry, looked up): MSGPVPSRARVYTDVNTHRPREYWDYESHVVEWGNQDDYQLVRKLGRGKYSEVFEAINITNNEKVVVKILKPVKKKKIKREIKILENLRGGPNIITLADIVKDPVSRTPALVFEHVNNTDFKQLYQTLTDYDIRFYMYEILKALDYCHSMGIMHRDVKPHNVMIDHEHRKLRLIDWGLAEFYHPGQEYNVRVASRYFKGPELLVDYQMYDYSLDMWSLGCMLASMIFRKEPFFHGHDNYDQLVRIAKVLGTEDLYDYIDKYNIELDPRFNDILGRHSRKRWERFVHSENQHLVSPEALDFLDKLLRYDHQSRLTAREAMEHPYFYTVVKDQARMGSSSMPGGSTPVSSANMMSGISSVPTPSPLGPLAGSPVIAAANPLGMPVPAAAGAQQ
Serine/threonine-protein kinase Nek7 (Homo sapiens), sequence (Q8TDX7 whole entry, looked up): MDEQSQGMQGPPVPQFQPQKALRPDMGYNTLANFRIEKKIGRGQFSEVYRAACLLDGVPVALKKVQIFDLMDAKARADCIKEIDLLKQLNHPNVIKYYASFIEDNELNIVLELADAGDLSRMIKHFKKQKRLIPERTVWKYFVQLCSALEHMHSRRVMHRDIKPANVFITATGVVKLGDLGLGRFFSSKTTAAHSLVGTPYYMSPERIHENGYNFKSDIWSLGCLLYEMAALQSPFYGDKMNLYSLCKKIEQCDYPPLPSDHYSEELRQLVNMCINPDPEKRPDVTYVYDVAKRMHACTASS
Serine/threonine-protein kinase Nek6 (Homo sapiens), sequence (Q9HC98 whole entry): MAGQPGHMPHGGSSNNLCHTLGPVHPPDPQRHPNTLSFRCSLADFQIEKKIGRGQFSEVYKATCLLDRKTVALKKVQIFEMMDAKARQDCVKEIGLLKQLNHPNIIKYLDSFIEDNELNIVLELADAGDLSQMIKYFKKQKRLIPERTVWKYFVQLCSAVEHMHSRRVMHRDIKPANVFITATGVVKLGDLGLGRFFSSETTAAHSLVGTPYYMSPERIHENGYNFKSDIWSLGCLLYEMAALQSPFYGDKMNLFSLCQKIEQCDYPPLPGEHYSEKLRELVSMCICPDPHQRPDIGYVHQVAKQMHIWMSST
Sphingosine kinase 1 (Homo sapiens), sequence (Q9NYA1 whole entry): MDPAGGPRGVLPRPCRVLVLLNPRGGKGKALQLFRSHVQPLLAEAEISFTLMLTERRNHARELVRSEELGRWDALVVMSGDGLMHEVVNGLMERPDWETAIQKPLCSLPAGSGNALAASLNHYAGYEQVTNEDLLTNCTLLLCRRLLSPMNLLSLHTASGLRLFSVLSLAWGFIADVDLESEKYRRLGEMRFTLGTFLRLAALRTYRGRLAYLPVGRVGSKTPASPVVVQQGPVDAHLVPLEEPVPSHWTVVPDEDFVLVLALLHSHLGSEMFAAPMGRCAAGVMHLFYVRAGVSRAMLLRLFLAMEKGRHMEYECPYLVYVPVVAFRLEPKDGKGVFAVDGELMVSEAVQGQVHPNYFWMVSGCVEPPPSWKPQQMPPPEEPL

With `CC(=O)NCc1cccc(C#Cc2cncnc2Nc2ccc(OCc3cccc(F)c3)c(Cl)c2)c1`, the inhibition in test [1] was -1.56%; in test [2], -0.13%; in [3], -2.39%; in test [4], -0.56%; in test [5], 1.55%; in test [6], -0.42%. Besides, the inhibition is 3.17% in test [7]; -1.42% in [8]; 1.29% in [9]; 0.37% in [10]; -1% in test [11]; 0.64% in test [12]. Besides, the inhibition is 1.25% in test [13]; 0.96% in [14]; 0.7% in test [15]; -1.02% in test [16]; -2.65% in [17]; 4.09% in [18]. Moreover, the inhibition in test [19] is 2.44%; in test [20], 0.38%.

For the origin of these results see ChEMBL document CHEMBL1961873, “Compounds: GSK PKIS; Assays: Nanosyn kinase panel” (2012).
